Consider 6 compounds from ChEMBL document CHEMBL2218924, “A broad activity screen in support of a chemogenomic map for kinase signalling research and drug discovery” (Biochem J, 2013).

Assay [1] deals with T1, cGMP-dependent protein kinase 1 (Homo sapiens) (UniProt Q13976).
T1 sequence (whole entry): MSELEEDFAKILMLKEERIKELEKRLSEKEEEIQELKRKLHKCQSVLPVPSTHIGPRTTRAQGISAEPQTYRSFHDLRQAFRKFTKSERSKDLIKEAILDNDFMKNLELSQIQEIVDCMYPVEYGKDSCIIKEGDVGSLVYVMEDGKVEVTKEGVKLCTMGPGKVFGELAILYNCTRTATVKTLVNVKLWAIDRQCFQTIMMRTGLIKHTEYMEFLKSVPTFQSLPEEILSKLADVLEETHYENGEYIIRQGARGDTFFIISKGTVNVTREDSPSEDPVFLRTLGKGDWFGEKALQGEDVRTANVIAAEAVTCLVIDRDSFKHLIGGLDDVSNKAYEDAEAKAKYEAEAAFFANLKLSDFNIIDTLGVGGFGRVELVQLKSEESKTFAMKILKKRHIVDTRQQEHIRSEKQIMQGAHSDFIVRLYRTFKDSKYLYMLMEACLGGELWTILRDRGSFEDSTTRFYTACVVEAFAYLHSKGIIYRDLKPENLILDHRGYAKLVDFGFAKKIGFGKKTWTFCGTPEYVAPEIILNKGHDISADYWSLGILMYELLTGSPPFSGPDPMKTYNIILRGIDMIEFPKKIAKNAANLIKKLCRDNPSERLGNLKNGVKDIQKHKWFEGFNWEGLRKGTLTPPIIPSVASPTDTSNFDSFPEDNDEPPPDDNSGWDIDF
As to conditions: at 1 µM.

Assay [2] deals with T1, cGMP-dependent protein kinase 1 (Homo sapiens). As to conditions: at 10 µM.
Assay [3] has the same target. The following applies: at 1 µM. The source holds these as a separate data set.
For assay [4] the target is unchanged. As to conditions: at 10 µM. This is another data set of the same source.
For assay [5], the target named is T2, MAP kinase-activated protein kinase 5 (Homo sapiens) (UniProt Q8IW41).
T2 sequence (whole entry): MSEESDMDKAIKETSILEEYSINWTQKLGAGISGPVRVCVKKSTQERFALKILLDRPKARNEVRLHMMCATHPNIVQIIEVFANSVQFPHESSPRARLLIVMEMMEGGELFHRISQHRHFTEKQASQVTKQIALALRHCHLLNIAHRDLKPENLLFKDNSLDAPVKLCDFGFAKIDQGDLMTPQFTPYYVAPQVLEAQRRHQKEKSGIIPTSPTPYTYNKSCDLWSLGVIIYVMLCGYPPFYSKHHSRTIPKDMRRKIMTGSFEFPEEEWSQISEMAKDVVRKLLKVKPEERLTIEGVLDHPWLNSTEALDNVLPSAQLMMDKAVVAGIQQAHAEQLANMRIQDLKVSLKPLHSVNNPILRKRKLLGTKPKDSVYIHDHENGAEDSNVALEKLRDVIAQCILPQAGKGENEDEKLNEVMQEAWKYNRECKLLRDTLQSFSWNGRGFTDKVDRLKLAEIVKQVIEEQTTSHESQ
As to conditions: at 1 µM.

For assay [6], the target named is T2, MAP kinase-activated protein kinase 5 (Homo sapiens). As to conditions: at 10 µM.
Assay [7] has as its target Serine/threonine-protein kinase N2 (Homo sapiens) (UniProt Q16513). As to conditions: at 1 µM.
Assay [8] has the same target. As to conditions: at 10 µM.
The target in assay [9] is Tyrosine-protein kinase FRK (Homo sapiens) (UniProt P42685). The following applies: at 1 µM.
The target is the same in assay [10]. As to conditions: at 10 µM.
Assay [11] has as its target T3, Phosphorylase b kinase gamma catalytic chain, liver/testis isoform (Homo sapiens) (UniProt P15735).
T3 sequence (whole entry): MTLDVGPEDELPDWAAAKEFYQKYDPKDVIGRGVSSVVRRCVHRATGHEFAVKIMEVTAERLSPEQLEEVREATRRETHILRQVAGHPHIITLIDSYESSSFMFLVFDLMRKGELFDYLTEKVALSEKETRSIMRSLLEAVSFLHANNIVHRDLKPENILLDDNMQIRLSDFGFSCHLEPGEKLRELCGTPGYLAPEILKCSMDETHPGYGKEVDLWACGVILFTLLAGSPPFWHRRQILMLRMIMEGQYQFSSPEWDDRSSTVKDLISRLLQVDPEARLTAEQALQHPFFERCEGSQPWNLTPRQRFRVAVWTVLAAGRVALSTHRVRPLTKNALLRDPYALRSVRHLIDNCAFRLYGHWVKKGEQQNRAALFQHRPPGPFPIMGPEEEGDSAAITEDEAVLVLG
As to conditions: at 1 µM.

The target in assay [12] is T3, Phosphorylase b kinase gamma catalytic chain, liver/testis isoform (Homo sapiens). As to conditions: at 10 µM.
In assay [13] the target is Serine/threonine-protein kinase pim-1 (Homo sapiens) (UniProt P11309). As to conditions: at 1 µM.
For assay [14] the target is unchanged. As to conditions: at 10 µM.
The target of assay [15] is Serine/threonine-protein kinase pim-2 (Homo sapiens) (UniProt Q9P1W9). As to conditions: at 1 µM.
The target is the same in assay [16]. The following applies: at 10 µM.
Assay [17] addresses Serine/threonine-protein kinase pim-3 (Homo sapiens) (UniProt Q86V86). As to conditions: at 1 µM.
For assay [18] the target is unchanged. As to conditions: at 10 µM.
In assay [19] the target is Serine/threonine-protein kinase PLK1 (Homo sapiens) (UniProt P53350). The following applies: at 1 µM.
For assay [20] the target is unchanged. The following applies: at 10 µM.

Sequence of Serine/threonine-protein kinase N2 (Homo sapiens) (Q16513 whole entry, looked up): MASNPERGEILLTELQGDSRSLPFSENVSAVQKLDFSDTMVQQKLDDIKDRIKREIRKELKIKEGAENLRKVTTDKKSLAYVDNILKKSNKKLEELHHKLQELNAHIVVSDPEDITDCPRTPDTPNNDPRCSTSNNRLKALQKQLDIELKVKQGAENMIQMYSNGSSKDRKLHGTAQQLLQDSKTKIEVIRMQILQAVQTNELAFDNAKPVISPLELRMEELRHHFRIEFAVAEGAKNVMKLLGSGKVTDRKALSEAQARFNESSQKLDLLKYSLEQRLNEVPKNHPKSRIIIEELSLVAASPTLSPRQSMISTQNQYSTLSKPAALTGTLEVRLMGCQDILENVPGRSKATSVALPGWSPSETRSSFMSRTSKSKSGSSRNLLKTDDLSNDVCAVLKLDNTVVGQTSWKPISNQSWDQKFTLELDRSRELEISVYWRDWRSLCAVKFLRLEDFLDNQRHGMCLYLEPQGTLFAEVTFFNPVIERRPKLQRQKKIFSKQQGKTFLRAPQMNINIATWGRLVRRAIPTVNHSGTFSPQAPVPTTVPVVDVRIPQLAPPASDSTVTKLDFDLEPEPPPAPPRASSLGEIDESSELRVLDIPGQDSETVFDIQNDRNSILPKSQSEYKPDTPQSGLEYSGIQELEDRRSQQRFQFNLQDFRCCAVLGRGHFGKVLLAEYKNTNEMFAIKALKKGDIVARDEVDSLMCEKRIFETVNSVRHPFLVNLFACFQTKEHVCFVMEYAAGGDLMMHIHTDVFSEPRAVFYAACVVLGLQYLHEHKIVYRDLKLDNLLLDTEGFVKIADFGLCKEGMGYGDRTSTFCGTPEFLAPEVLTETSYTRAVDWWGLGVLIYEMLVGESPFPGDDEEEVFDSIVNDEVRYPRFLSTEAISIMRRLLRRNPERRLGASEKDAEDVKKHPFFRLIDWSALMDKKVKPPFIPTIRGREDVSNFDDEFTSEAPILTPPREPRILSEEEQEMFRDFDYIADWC
Sequence of Serine/threonine-protein kinase pim-1 (Homo sapiens) (P11309 whole entry, looked up): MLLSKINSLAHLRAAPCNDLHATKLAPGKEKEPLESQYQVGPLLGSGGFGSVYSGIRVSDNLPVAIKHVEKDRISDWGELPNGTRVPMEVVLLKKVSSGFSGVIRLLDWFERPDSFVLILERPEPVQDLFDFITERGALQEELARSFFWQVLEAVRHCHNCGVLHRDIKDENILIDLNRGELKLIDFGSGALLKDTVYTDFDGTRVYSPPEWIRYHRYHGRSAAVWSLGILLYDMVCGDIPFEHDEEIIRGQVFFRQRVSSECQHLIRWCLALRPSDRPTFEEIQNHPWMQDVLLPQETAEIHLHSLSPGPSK
Sequence of Serine/threonine-protein kinase pim-2 (Homo sapiens) (Q9P1W9 whole entry, looked up): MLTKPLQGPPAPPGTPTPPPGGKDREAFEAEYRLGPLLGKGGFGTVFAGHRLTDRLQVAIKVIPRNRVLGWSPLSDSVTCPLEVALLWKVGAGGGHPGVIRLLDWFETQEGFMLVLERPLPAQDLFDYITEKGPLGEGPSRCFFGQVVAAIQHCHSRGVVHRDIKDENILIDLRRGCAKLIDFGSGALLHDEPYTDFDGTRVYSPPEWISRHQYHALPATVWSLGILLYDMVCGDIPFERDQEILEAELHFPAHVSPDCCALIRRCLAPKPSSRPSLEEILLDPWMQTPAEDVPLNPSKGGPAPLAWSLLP
Sequence of Serine/threonine-protein kinase PLK1 (Homo sapiens) (P53350 whole entry): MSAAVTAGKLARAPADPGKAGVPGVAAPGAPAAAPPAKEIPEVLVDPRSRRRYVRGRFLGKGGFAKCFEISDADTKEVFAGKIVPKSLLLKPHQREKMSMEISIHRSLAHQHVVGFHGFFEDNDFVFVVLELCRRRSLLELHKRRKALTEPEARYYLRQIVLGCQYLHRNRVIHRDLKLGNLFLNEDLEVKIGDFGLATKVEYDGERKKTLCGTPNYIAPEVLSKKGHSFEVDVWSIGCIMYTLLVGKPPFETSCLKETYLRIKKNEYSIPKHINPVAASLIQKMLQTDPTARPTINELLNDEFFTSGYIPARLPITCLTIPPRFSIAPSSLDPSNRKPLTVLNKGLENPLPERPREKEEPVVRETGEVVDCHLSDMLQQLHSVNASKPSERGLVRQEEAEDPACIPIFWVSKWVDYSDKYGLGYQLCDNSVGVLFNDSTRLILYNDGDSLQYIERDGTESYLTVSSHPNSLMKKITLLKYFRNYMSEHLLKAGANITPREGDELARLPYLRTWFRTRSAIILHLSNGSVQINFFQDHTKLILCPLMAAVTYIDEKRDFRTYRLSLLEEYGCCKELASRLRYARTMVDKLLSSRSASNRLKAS
Sequence of Tyrosine-protein kinase FRK (Homo sapiens) (P42685 whole entry): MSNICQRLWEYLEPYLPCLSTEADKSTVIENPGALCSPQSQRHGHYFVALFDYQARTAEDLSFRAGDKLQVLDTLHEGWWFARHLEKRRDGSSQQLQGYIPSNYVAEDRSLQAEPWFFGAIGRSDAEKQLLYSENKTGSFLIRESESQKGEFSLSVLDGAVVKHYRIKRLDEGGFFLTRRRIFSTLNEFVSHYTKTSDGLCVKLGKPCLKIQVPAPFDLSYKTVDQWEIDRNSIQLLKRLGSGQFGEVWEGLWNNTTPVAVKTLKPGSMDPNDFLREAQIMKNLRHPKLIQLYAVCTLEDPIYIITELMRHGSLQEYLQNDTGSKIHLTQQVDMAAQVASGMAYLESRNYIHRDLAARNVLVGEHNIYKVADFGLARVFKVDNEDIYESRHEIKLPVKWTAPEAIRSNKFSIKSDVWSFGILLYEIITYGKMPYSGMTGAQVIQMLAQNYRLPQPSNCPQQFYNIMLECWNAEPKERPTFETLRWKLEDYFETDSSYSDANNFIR

With `CCC(=O)Nc1ccc2ncnc(Nc3cccc(Br)c3)c2c1`, the residual activity in [1] turned out to be 108%; in assay [2] it was 96%; in [3], 89%; in assay [4] it was 81%; in assay [5], 74%; in assay [6] it was 74%. Moreover, the residual activity in [7] was 90%; in assay [8], 99%; in [9] it was 94%; in assay [10], 59%; in [11] it was 90%; in [12], 108%. In addition, the residual activity in assay [13] was 80%; in assay [14], 86%; in assay [15], 104%; in [16] it was 94%; in assay [17], 92%; in assay [18], 85%. Besides, the residual activity was 93% in assay [19] and 71% in assay [20].
Turning to `CC#CC(=O)Nc1cc2c(Nc3ccc(F)c(Cl)c3)ncnc2cn1`, the residual activity in [1] amounted to 103%; in assay [2], 102%; in assay [3] it was 86%; in assay [4] it was 92%; in [5] it was 84%; in assay [6], 77%. For the same compound, the residual activity in assay [7] came to 94%; in assay [8], 98%; in [9] it was 97%; in assay [10], 92%; in assay [11], 92%; in assay [12] it was 105%. For the same compound, the residual activity in assay [13] stood at 88%; in assay [14], 101%; in assay [15], 82%; in [16], 109%; in assay [17], 91%; in assay [18], 91%. Also, the residual activity in [19] is 98%; in assay [20] it was 81%.
For `Cn1cnc2cc3c(Nc4cccc(Br)c4)ncnc3cc21`, the residual activity in assay [1] is 115%; in [2], 87%; in assay [3], 93%; in assay [4] it was 88%; in assay [5], 78%; in [6] it was 78%. Also, the residual activity in [7] was 101%; in [8] it was 97%; in assay [9], 72%; in [10], 28%; in [11], 95%; in assay [12] it was 98%. The residual activity in assay [13] amounted to 75%; in assay [14] it was 63%; in [15] it was 84%; in assay [16] it was 97%; in assay [17], 92%; in assay [18], 88%. The residual activity is 105% in assay [19] and 82% in assay [20].
On to `O=C(Nc1cccc(Nc2nccc(Nc3cccc(C(F)(F)F)c3)n2)c1)C1CC1`, for which the residual activity was found to be 100% in assay [1]; 101% in assay [2]; 90% in assay [3]; 66% in assay [4]; 128% in assay [5]; 65% in [6]. In addition, the residual activity is 106% in [7]; 96% in assay [8]; 53% in [9]; 11% in [10]; 94% in assay [11]; 80% in [12]. Besides, the residual activity in assay [13] stood at 66%; in [14] it was 64%; in assay [15], 110%; in [16], 119%; in assay [17] it was 104%; in assay [18] it was 104%. Moreover, the residual activity in assay [19] was 78%; in assay [20], 74%.
For the compound `COc1ccc(CNc2nc(N(CCO)CCO)nc3c2ncn3C(C)C)cc1`, the residual activity in assay [1] was determined as 93%; in [2] it was 101%; in assay [3] it was 109%; in [4] it was 101%; in [5] it was 100%; in assay [6], 102%. Besides, the residual activity in assay [7] was 104%; in [8], 77%; in [9], 95%; in assay [10], 87%; in [11], 122%; in assay [12], 88%. The residual activity worked out at 87% in assay [13]; 69% in assay [14]; 134% in assay [15]; 130% in assay [16]; 87% in assay [17]; 88% in assay [18]. Further, the values for the residual activity in assay [19] and in [20] were 69% and 58%, respectively.
On to `COc1cc2ncnc(Nc3ccc(Oc4ccccc4)cc3)c2cc1OC`, for which the residual activity in assay [1] was 119%; in assay [2] it was 143%; in [3], 76%; in assay [4], 110%; in assay [5], 120%; in [6] it was 118%. Besides, the residual activity in assay [7] is 91%; in [8] it was 120%; in assay [9] it was 39%; in [10] it was 7%; in assay [11] it was 95%; in [12], 123%. In addition, the residual activity was determined as 81% in assay [13]; 132% in assay [14]; 135% in assay [15]; 142% in [16]; 95% in [17]; 93% in assay [18]. In addition, the results for the residual activity in assay [19] and in [20] were 74% and 72%, respectively.
